Screening data from PubChem BioAssay.
PP5 primary: blocks human protein phosphatase 5 activity; hit rate 0.18% among 320,000; inhibition, % at 6.7 µM; purified PP5c, OMFP substrate fluorescence; P53041;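 active = inhibition above the campaign's mean inhibition across all tested compounds plus 3 SD, cut at about 9.5% in these data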
Target sequence (P53041 whole entry, looked up): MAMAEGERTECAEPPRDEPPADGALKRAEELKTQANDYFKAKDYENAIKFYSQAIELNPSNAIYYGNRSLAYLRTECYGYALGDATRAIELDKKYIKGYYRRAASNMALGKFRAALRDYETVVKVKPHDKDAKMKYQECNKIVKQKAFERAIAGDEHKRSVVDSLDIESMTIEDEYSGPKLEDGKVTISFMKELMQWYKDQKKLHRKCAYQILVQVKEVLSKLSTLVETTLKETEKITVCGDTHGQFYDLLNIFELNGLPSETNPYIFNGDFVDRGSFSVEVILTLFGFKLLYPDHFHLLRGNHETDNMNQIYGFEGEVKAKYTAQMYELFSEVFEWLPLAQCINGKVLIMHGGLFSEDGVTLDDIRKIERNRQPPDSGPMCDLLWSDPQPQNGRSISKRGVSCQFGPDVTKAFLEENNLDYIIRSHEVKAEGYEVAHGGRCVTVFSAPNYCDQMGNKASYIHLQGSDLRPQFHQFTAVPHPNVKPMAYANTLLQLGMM
Rev-erbA mod: Rev-erb alpha (human) modulation. AID 1259318. hit rate 0.79% among 370,000. activity, % at 10 µM. P20393. Rev-erbα–FITC-DNA binding, fluorescence polarization, 90 min;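 active = activity above about 14%, limit read from the data; passing the limit was not always enough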
GASC-1 inh: blocks human GASC-1 demethylase activity; GST-JMJD2C(1-420) H3K9me3 demethylation, DELFIA europium; inhibition, % at 2.35 µM; Q9H3R0; hit rate 0.069% among 330,000;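 active = more than half of a compound's replicate wells show inhibition beyond 50%, single wells judged on their own value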;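 note: signal counts dimethyl H3K9 product captured on neutravidin plate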
PG9 binder: PG9 antibody binding by small molecule; AID 624416; TR-FRET gp120-PG9 antibody binding; inhibition, % at 6.7 µM; hit rate 0.43% among 360,000; in the data active = inhibition above about 8.5%
KLK7 zymogen act: activates the human kallikrein-7 zymogen; P49862; purified proKLK7, EDANS-DABCYL substrate fluorescence; 100% is mature enzyme control, 0% vehicle; activation, % at 7 µM; hit rate 0.9% among 370,000; AID 652039;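 active = activation above the mean of all tested compounds plus 3 SD, computed per campaign excluding outliers beyond control limits, cut at about 13% in these data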
Target sequence (P49862 whole entry, looked up): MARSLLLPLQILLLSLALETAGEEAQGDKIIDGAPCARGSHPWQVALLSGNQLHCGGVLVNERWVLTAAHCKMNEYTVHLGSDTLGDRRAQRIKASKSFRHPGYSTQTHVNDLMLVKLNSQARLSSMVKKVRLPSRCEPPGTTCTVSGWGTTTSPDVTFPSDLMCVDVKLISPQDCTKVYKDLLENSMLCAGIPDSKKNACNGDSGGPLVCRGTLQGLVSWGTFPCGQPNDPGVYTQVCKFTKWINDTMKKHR
PP1 inh: PP1-alpha (human) inhibition in PP5 counter-screen | hit rate 0.9% among 320,000 | purified PP1alpha, OMFP fluorescence | AID 2235 | inhibition, % at 6.7 µM;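 active = inhibition above the mean inhibition of all tested compounds plus 3 SD, computed separately for each screening campaign, cut at about 15% in these data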
proKLK7 act conf: confirmation of human kallikrein-7 zymogen activators. activation, % at 7 µM. shares compounds with KLK7 zymogen act. purified proKLK7, EDANS-DABCYL substrate fluorescence; scaled: vehicle 0, mature enzyme 100. AID 686949. hit rate 68% among 3,200;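 active = activation, as change over the incubation, above the mean of all tested compounds plus 3 SD, cut at about 13% in these data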
EDANS interfere: counter-screen for kallikrein-7 activators: EDANS-DABCYL optical interference | AID 686952 | activation, % at 7 µM | shares compounds with KLK7 zymogen act | hit rate 80% among 3,200 | EDANS-DABCYL substrate fluorescence interference, no enzyme, 4 h; solvent 0%, active enzyme control 100%;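 active = activation above the all-compound mean plus 3 SD, ignoring values outside control-based bounds, cut at about 4.8% in these data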;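 note: value is the 4 h activation minus the activation read at time zero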
K7 EDANS ctr: counter-screen for kallikrein-7 activators: EDANS-DABCYL interference, dose response; AID 720493; hit rate 20% among 250; EDANS-DABCYL peptide fluorescence interference, no enzyme; EC50, µM; shares compounds with KLK7 zymogen act;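 active = compounds that raise the fluorescence signal in this interference counterscreen, with EC50 at or below 10 µM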;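 note: intact quenched peptide substrate alone read at 355 nm excitation and 520 nm emission; signal is fluorescence gain from T0 to T4 after four hours at room temperature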
Large screens that a line does not name were inactive (follow-up assays come after a bar, where shown). Most compounds without a hit are left out; they make up all but 2.8% or so of the library.

CCNc1ccc2c(Cl)cc(=O)oc2c1	KLK7 zymogen act 25 | proKLK7 act conf 30 | EDANS interfere 38
COC(=O)C1=CN(C)C=C(C(=O)OC)C1c1ccccc1Cl	KLK7 zymogen act 24 | proKLK7 act conf 76 | EDANS interfere 77
COc1cc(C2Nc3ccc4ccccc4c3C3=C2C(=O)CC(C)(C)C3)ccc1OCC(=O)O (centres undefined)	KLK7 zymogen act 16.3 | proKLK7 act conf inactive | EDANS interfere inactive
Cc1cc(C)c2c(N)c3cccc(C)c3nc2n1	KLK7 zymogen act 15 | proKLK7 act conf 46 | EDANS interfere 42
CCCCC1=CC2=C(c3ccco3)C(=O)C(C)(OC(=O)c3ccc(OC)cc3)C(=O)C2=CN1CCN1CCOCC1 (centres undefined)	none (no result: Rev-erbA mod, PG9 binder, KLK7 zymogen act)
CC1(C)Nc2ccccc2C(=O)N1NS(=O)(=O)c1ccccc1	KLK7 zymogen act 75 | proKLK7 act conf 46 | EDANS interfere 42
Cc1ccccc1S(=O)(=O)N1CCCc2nc(-c3ccc(F)cc3)ccc21	none (no result: PP5 primary, GASC-1 inh, PP1 inh)
COc1cccc(C2Nc3ccc4ccccc4c3C3=C2C(=O)CC(C)(C)C3)c1OCC(=O)O (centres undefined)	KLK7 zymogen act 26.3 | proKLK7 act conf inactive | EDANS interfere 5.4
O=C(O)CCN1c2cccc3cccc(c23)S1(=O)=O	KLK7 zymogen act 16 | proKLK7 act conf 19 | EDANS interfere 11 | K7 EDANS ctr inactive
CC(=O)OCC(=O)[C@@]1(OC(C)=O)[C@@H](C)CC2C3C[C@H](F)C4=CC(=O)C=C[C@]4(C)[C@@]3(F)[C@@H](O)C[C@@]21C (some centres undefined)	none (no result: PP5 primary, GASC-1 inh, PG9 binder, KLK7 zymogen act, PP1 inh)
CC(C)N1CCCCC(NC(=O)c2ccc(Br)cc2)C1=O (centres undefined)	none (no result: PP5 primary, GASC-1 inh, PG9 binder, PP1 inh)
CNS(=O)(=O)c1cccc(C(=O)OCc2cc(=O)oc3c(C)c(O)ccc23)c1	KLK7 zymogen act 265 | proKLK7 act conf 603 | EDANS interfere 607
NC(=O)N/N=C/c1cc(Br)ccc1OC(=O)c1ccccc1	KLK7 zymogen act 17 | proKLK7 act conf 14 | EDANS interfere 13
COc1cc2c(cc1OC)CN(C(=O)CSC1=NCCS1)CC2	none (no result: PP5 primary, GASC-1 inh, PP1 inh)
FC(F)(F)c1ccc(Cn2ccc3ccc(-c4ccc5ccn(Cc6ccc(C(F)(F)F)cc6)c5c4)cc32)cc1	none (no result: PP5 primary, GASC-1 inh, PG9 binder, PP1 inh)
O=C(Nc1cccc2c1C(=O)NC2=O)c1ccc(S(=O)(=O)N2CCCC2)cc1	KLK7 zymogen act 22 | proKLK7 act conf 258 | EDANS interfere 264
CCCN1CCCCC(NC(=O)c2ccc(Cl)cc2Cl)C1=O (centres undefined)	none (no result: PP5 primary, GASC-1 inh, PP1 inh)
CCOC(=O)N1CCN(S(=O)(=O)c2ccc(C(=O)Nc3sc4c(c3C#N)CC(C)(C)NC4(C)C)cc2)CC1	KLK7 zymogen act 109 | proKLK7 act conf 53 | EDANS interfere 51
NC(=S)c1cc2ccc(O)cc2oc1=O	KLK7 zymogen act 24 (no result: PP5 primary, PP1 inh) | proKLK7 act conf 70 | EDANS interfere 73
CN[C@H]1C[C@H]2c3[nH]c4c(-c5cccc(C)c5)cccc4c3CCN2C[C@H]1[C@H](C)O	none (no result: PP5 primary, GASC-1 inh, PG9 binder, PP1 inh)
COCCNS(=O)(=O)c1ccc2c3c(cccc13)C(=O)N2C	KLK7 zymogen act 28.4 | proKLK7 act conf 78.0 | EDANS interfere 88.0
COc1ccc(N/C=C\C(=O)c2ccc3c(c2)OCO3)cc1OC	none
CN(C)c1ccc(/C=C/c2cccc[n+]2[O-])cc1	KLK7 zymogen act 32 | proKLK7 act conf 216 | EDANS interfere 236
Brc1ccc(-c2csc(N3CCNCC3)n2)cc1	none (no result: PP5 primary, GASC-1 inh, PG9 binder, KLK7 zymogen act, PP1 inh)
Cc1cc(-c2ccccc2)n[nH]1	none
CCCCCn1nnnc1C1(C)CSCC(=O)N1Cc1ccco1 (centres undefined)	none (no result: PP5 primary, GASC-1 inh, PG9 binder, PP1 inh)
Nc1cccc2c1C(=O)N(Cc1cccc(Cl)c1)C2=O	KLK7 zymogen act 27 | proKLK7 act conf inactive | EDANS interfere inactive
CC(C)c1ccc(NC(=O)OC2CCC23CCC(c2ccccc2)CC3)cc1 (centres undefined)	none (no result: PP5 primary, GASC-1 inh, PG9 binder, KLK7 zymogen act, PP1 inh)
O=C(NCCO)c1cccc(-c2cc(Nc3ccc(OC(F)(F)F)cc3)ncn2)c1	none (no result: PP5 primary, GASC-1 inh, PP1 inh)
CCCN(CCC)C(=O)CSc1nc2n[nH]c(C)c2c(=N)n1-c1ccc(OCC)cc1	none (no result: Rev-erbA mod, PG9 binder, KLK7 zymogen act)
N#Cc1c(C(F)(F)F)cc(-c2ccc(Cl)c(Cl)c2)nc1SCCN1CCOCC1	none (no result: PG9 binder, KLK7 zymogen act)
CN1C(=O)c2cccc3c(S(=O)(=O)N4CCCC4C(=O)O)ccc1c23 (centres undefined)	KLK7 zymogen act 16.8 | proKLK7 act conf 42.4 | EDANS interfere 45.9
CCN(CC)C(=O)CSc1nnc(-c2ccccn2)n1C	none (no result: PP5 primary, GASC-1 inh, PG9 binder, PP1 inh)
COc1ccccc1N=c1oc2cc(O)ccc2cc1C(N)=O	KLK7 zymogen act 39 | proKLK7 act conf 18 | EDANS interfere 23
COc1ccc(N/C(=C\C(=O)c2ccccc2)c2ccccc2)cc1OC	none (no result: PP5 primary, GASC-1 inh, PP1 inh)
CCN(C)c1ccc(/C=N\n2nnnc2N)cc1	KLK7 zymogen act 13 (no result: Rev-erbA mod) | proKLK7 act conf 46 | EDANS interfere 43
COc1cc(NC(=O)c2sc3ncn(CC(=O)N4CCCCC4)c(=O)c3c2C)cc(OC)c1OC	none
Cc1cccc(NC(=O)c2nc[nH]c2C(=O)N(C)CCO)c1	none (no result: PP5 primary, GASC-1 inh, PP1 inh)
CC(C)(C)c1ccc(S(=O)(=O)N2CCCC(C(=O)NCc3cccs3)C2)cc1 (centres undefined)	none (no result: PP5 primary, GASC-1 inh, PG9 binder, PP1 inh)
COC(=O)C[C@@H]1CC[C@H]2[C@H](COc3ccc(NC(=O)Nc4cccc(C#N)c4)cc3C(=O)N2C)O1	none (no result: PP5 primary, GASC-1 inh, PG9 binder, PP1 inh)
COc1cccc(CN(C)Cc2cc(=O)oc3c(C)c(C)ccc23)c1	none (no result: PP5 primary, PP1 inh)
O=c1oc2cc(O)ccc2cc1S(=O)(=O)c1ccccc1	KLK7 zymogen act 38 | proKLK7 act conf 73 | EDANS interfere 67
O=C1CCC(=O)N1c1nc2nc(-c3ccccc3)cc(-c3ccccc3)n2n1	GASC-1 inh inconclusive, KLK7 zymogen act 31 | proKLK7 act conf 40 | EDANS interfere 44
CCN1C(=O)c2cccc3c(S(=O)(=O)NCc4ccccn4)ccc1c23	KLK7 zymogen act 52.7 | proKLK7 act conf 61.6 | EDANS interfere 55.9
O=C(O)CCC(=O)NN1C(=O)c2ccccc2NC1c1ccco1 (centres undefined)	KLK7 zymogen act 15 | proKLK7 act conf 49 | EDANS interfere 16 | K7 EDANS ctr inactive
